A short description of assay [1]: qHTS assay to identify small molecule agonists of the vitamin D receptor (VDR) signaling pathway - cell viability counter screen (AID 743224). Note: series mostly up to about 63 µM; % is set by controls: 0 for no effect and ±100 for the full control effect; nearly all actives have a fitted effect of over 50% in size. The procedure, abridged: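 Compounds were pin-transferred onto VDR-bla cells plated 4 h earlier; following 16 h incubation at 37C, cell viability was quantified by CellTiter-Glo luminescence after 30 min at room temperature.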

The nature of assay [2]: qHTS assay to identify small molecule antagonists of the vitamin D receptor (VDR) signaling pathway - cell viability counter screen (AID 743225). Note: % is set by controls: 0 for no effect and ±100 for the full control effect; nearly all actives have a fitted effect of over 50% in size. The procedure, abridged:
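Luminescent cell viability (CellTiter-Glo) in VDR-bla HEK 293T cells after 16 h compound exposure at 37C in the presence of 3 nM final 1-alpha,25-dihydroxy vitamin D3.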
In general terms: qHTS replaces the single test concentration by a dilution series.

The nature of assay [3]: qHTS assay to identify small molecule agonists of the NFkB signaling pathway (AID 1159509; active = well fitted curve in the direction sought with a large enough effect in the signal ratio in the repeat runs, not every such curve was filed as active; the % refers to the signal ratio; note: series mostly up to about 61 µM; % is set by controls: 0 for no effect and ±100 for the full control effect). The method, boiled down:
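Pathway activation was measured in ME-180 cells stably expressing beta-lactamase under NF-kB response element control. Substrate cleavage was read as the 460/530 nm emission shift after 5 hr compound incubation.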

The nature of assay [4]: qHTS assay to identify small molecule agonists of the endoplasmic reticulum stress response signaling pathway (AID 1159516; active = well fitted activation curve with a large enough effect in the signal ratio in the repeat runs, not every such curve was filed as active; the % refers to the signal ratio; note: % is set by controls: 0 for no effect and ±100 for the full control effect). The method, boiled down: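 Using a HeLa line with an ESRE-driven beta-lactamase gene, agonist activity was measured by FRET substrate fluorescence (460 and 530 nm emission) after cells were treated with compounds for 5 hr at 37 C and 5% CO2.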
Assay [5] is described as follows: qHTS assay to identify small molecule agonists of the endoplasmic reticulum stress response signaling pathway - cell viability counter screen (AID 1159517; calls by dose curve;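 note: HeLa cells carrying an ER stress response element beta-lactamase reporter; series mostly up to about 61 µM; % is set by controls: 0 for no effect and ±100 for the full control effect; nearly all actives have a fitted effect of over 50% in size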). The procedure, abridged: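 ESRE-bla HeLa cells (1,500/well) were plated overnight at 37 C and exposed to compounds for 5 hr. After the 2 hr beta-lactamase substrate read, CellTiter-Glo went into the same wells, and luminescence was read after 30 min at room temperature.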

Assay [6] in a line: qHTS assay to identify small molecule antagonists of the retinoid-related orphan receptor gamma (ROR-gamma) signaling pathway - cell viability counter screen (AID 1159520). Note: nearly all actives have a fitted effect of over 50% in size. Note: potency is the fitted concentration of half-maximal effect. The procedure, abridged: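 Cytotoxicity was read from cellular ATP (CellTiter-Glo luminescence) after 16 hr at 37 C with 1 uM doxycycline induction. The inducer was added 2 hr after compound transfer to Tet-on ROR gamma CHO cells.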

Assay [7] deals with Nuclear receptor ROR-gamma (Homo sapiens) (UniProt P51449). Description: qHTS assay to identify small molecule antagonists of the retinoid-related orphan receptor gamma (ROR-gamma) signaling pathway (AID 1159521). The method, boiled down:
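CHO cells expressing RORγ under a TET-on promoter, luciferase under RORE control. Dox 1 uM final, 16 h; compounds added 2 h prior. Luminescence decrease measured.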

The nature of assay [8]: qHTS assay to identify small molecule agonists of the AP-1 signaling pathway - cell viability counter screen (AID 1159525; calls by dose curve; note: nearly all actives have a fitted effect of over 55% in size). The procedure, abridged:
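Intracellular ATP by Cell Titer Glo luminescence (30 min, RT) in the same ME-180 AP-1-bla wells after the 5 h compound exposure at 37 °C. Normalised to tetra n-octyl ammonium bromide and DMSO controls.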

A short description of assay [9]: qHTS assay to identify small molecule agonists of the AP-1 signaling pathway (AID 1159526; calls by dose curve; note: % is set by controls: 0 for no effect and ±100 for the full control effect).
The target of assay [10] is Retinoic acid receptor RXR-alpha (Homo sapiens) (UniProt P19793). Description: qHTS assay to identify small molecule agonists of the RXR signaling pathway (AID 1159527; calls by dose curve; note: % is set by controls: 0 for no effect and ±100 for the full control effect; nearly all actives have a fitted effect of over 35% in size). The procedure, abridged:
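Beta-lactamase reporter assay, agonist format. Engineered HEK 293T line, charcoal-stripped FBS at 2%, overnight (16 hr) exposure, fluorescence at 460 and 530 nm after 405 nm excitation.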

Assay [11] is described as follows: qHTS assay to identify small molecule antagonists of the retinoid acid receptor (RAR) signaling pathway - cell viability counter screen (AID 1159551). Note: % is set by controls: 0 for no effect and ±100 for the full control effect; nearly all actives have a fitted effect of over 35% in size. The method, boiled down:
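ATP-based viability, C3RL4 cells, 6 h at 37 C with 1 uM final retinol co-added after compound; luminescence read 30 min post CellTiter-Glo, RT.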

A short description of assay [12]: qHTS assay to identify small molecule antagonists of the retinoic acid receptor (RAR) signaling pathway (AID 1159552). The procedure, abridged: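 Readout: luciferase luminescence, 30 min post-reagent at RT. Setup: C3RL4 RARE reporter cells, compounds plus retinol 1 uM final, 6 hr incubation at 37 C and 5% CO2.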
Assay [13] in a line: qHTS assay to identify small molecule agonists of the retinoic acid receptor (RAR) signaling pathway (AID 1159553). Note: potency is the fitted concentration of half-maximal effect. The method, boiled down:
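Quantitative high-throughput format: the Tox21 10K library was tested on C3RL4 RARE-luciferase cells for 6 hr at 37 C and 5% CO2, with luminescence measured after a 30 min room-temperature reagent step.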

Assay [14] in a line: qHTS assay to identify small molecule agonists of the NFkB signaling pathway - cell viability counter screen (AID 1159515; calls by dose curve; note: series mostly up to about 61 µM; % is set by controls: 0 for no effect and ±100 for the full control effect; nearly all actives have a fitted effect of over 55% in size). The procedure, abridged:
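Parallel cytotoxicity counter screen in ME-180 cells carrying an NFkB-response-element beta-lactamase reporter, 2,000 cells/well. Compound exposure lasted 5 hr at 37 C, 5% CO2. Cell viability was quantified by CellTiter-Glo luminescence.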

Assay [15] in a line: qHTS assay to identify small molecule agonists of the RXR signaling pathway - cell viability counter screen (AID 1159529). The procedure, abridged:
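Same-well viability check after the LiveBLAzer FRET read: CellTiter-Glo added, luminescence measured after 30 min at room temperature. Reporter HEK 293T cells had been treated with compounds for 16 hr following a 5 hr preincubation.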

The nature of assay [16]: qHTS assay to identify small molecule antagonists of the estrogen related receptor (ERR) signaling pathway - cell viability counter screen (AID 1224818).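 Note: series mostly up to about 46 µM; viability measured after 17.5 h of compound exposure; % is set by controls: 0 for no effect and ±100 for the full control effect.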 The procedure, abridged:
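Quantitative high-throughput viability counter screen in ERR cells. Compounds (DMSO) incubated 17.5 h at 37 C; read-out was CellTiter-Fluor fluorescence.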

The nature of assay [17]: qHTS assay to identify small molecule antagonists of the estrogen related receptor signaling pathway with the pleiotropic PPARgamma coactivator (PGC) cell viability counter screen (AID 1224822). The method, boiled down:
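Cytotoxicity in the PGC/ERR cell line is assessed with CellTiter-Fluor, read as fluorescence intensity 30 min after reagent addition, following 17.5 h compound treatment at 37 C.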

Inconclusive results are not listed. A number with no mark means an inactive call. Activity calls are given as the source filed them. Unless noted, calls come from the whole dose curve; as a rule, active = well fitted curve in the direction sought with a large enough effect in the repeat runs; inconclusive = weak or mixed curves; inactive = no such curve, though single readings can be large; an effect the other way counts as inactive or inconclusive.

Sequence of Retinoic acid receptor RXR-alpha (Homo sapiens) (P19793 whole entry, looked up): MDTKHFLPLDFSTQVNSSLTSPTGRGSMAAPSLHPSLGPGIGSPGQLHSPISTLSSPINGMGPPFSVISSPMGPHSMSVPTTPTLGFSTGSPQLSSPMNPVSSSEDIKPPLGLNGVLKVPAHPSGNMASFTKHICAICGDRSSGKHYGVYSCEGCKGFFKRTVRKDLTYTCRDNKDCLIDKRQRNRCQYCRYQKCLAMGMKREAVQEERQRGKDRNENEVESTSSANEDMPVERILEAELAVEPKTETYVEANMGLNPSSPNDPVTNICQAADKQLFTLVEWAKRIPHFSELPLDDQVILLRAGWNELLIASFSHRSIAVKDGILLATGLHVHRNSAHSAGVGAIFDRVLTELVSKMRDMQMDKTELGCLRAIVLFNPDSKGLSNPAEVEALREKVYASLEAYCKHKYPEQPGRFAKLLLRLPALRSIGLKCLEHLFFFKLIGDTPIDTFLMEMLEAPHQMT

Regarding `Cc1ccccc1Br`, the result in assay [1], in assay [2], in assay [3], in [4], in assay [5] and in assay [8] was inactive. The call in [11] was inactive. In addition, the Potency result in assay [6], in assay [7], in [9], in [10], in assay [12] and in [13] was “inactive” in each case.
`C=CCOc1nc(OCC=C)nc(OCC=C)n1`: the result in assay [1], in assay [14], in assay [4], in assay [5], in assay [8] and in assay [11] was inactive. The Potency entry in assay [6], in [7], in [9], in assay [10] and in assay [15] was “inactive” in each case.
`CCCCCN(CCCCC)C(=O)C(CCC(=O)O)NC(=O)c1ccc(Cl)c(Cl)c1` (centres undefined): the compound was classed as inactive in assay [1], in [2], in assay [3], in assay [4], in assay [5] and in assay [8]. The compound was called inactive in assay [11], in [16] and in assay [17]. Moreover, the Potency entry in assay [6], in assay [7], in assay [9], in [12] and in [13] was “inactive” in each case.
On to `CCc1cc(S(=O)(=O)O)c2cc(C(C)C)cccc1-2`, for which the compound was called inactive in assay [1], in assay [2], in [3], in [4], in [5] and in assay [8]. Also, the outcome in assay [11] was inactive. Besides, the Potency entry in [6], in assay [7], in assay [9], in assay [10] and in assay [15] was “inactive” throughout.
With `COc1ccc(N=[N+]([O-])c2ccc(OC)cc2)cc1`, the compound was classed as inactive in assay [1], in assay [2], in [3], in assay [4], in assay [5] and in [8]. In addition, the outcome in [11] was inactive. In addition, the Potency result in assay [6], in assay [9], in [10] and in [12] was “inactive” in each case. The Potency in [13] is 0.027 µM (active).
`COC(=O)CCCCCCCCC(=O)OC`: the compound was called inactive in [1], in [2], in assay [3], in assay [4], in assay [5] and in assay [8]. In [11], the compound was called inactive. In addition, the Potency result in [6], in assay [9], in [10] and in assay [15] was “inactive” throughout.
For `O=C(O)CCNC(=O)c1ccc(N=Nc2ccc(O)c(C(=O)O)c2)cc1`, the call in assay [1], in [2], in assay [14], in assay [4], in [5] and in assay [8] was inactive. For the same compound, the outcome in assay [11] was inactive. In addition, the Potency entry in assay [6], in [7], in assay [9], in [10] and in assay [15] was “inactive” in each case.
Take `NC(=O)c1c(Cl)cccc1Cl`: the outcome in assay [1], in assay [3], in [4] and in assay [8] was inactive. Moreover, the Potency entry in assay [6], in assay [7], in assay [9], in [10] and in assay [15] was “inactive” throughout.
For `O=C(CCOCCOCCOCCOCCC(=O)Nc1c(I)cc(I)c(C(=O)O)c1I)Nc1c(I)cc(I)c(C(=O)O)c1I`, the call in [1], in assay [2], in assay [3], in [4], in [5] and in [8] was inactive. Besides, the Potency result in assay [6], in assay [7], in assay [9], in [10], in [15] and in assay [12] was “inactive” each time. Moreover, the Potency entry in assay [13] is “inactive”.
Consider `CC/C=C\CCCCO`, for which the compound was called inactive in assay [1], in [2], in assay [3], in assay [4], in assay [5] and in [8]. In addition, the Potency result in assay [6], in assay [7], in assay [9] and in assay [10] was “inactive” throughout.
As to `Cc1c(F)cc2c(=O)c(C(=O)O)cn3c2c1CCC3C` (centres undefined), the call in assay [1], in assay [2], in [14], in [4], in assay [5] and in [8] was inactive. The result in [11] was inactive. Besides, the Potency result in [6], in assay [7], in [9], in assay [10] and in assay [15] was “inactive” each time.
With `CC(C)(O)C(=O)c1ccc(OCCO)cc1`, the result in [1], in [2], in assay [3], in [4], in assay [5] and in [8] was inactive. For the same compound, the Potency entry in [6], in assay [7], in assay [9], in [10] and in assay [15] was “inactive” in each case.
For the compound `Cc1ccccc1C(=O)O`, the result in [1], in [2], in assay [3], in assay [4], in assay [5] and in assay [8] was inactive. Further, the compound was called inactive in assay [11]. Further, the Potency entry in assay [6], in assay [7], in [9], in [10] and in [15] was “inactive” in each case.
On to `CCOC(=O)[C@H](CCc1ccccc1)N[C@@H](C)C(=O)N1CCC[C@H]1C(=O)O`, for which the outcome in [1], in assay [2], in assay [3], in [4], in [5] and in [8] was inactive. For the same compound, the compound was classed as inactive in assay [11]. The Potency result in assay [6], in [7], in [9], in assay [10] and in [15] was “inactive” throughout.
`CC(=O)O[C@H](CC(=O)[O-])C[N+](C)(C)C`: the result in assay [1], in [2], in [3], in assay [4], in [5] and in [8] was inactive. The Potency result in assay [9], in assay [10] and in assay [15] was “inactive” throughout.
Regarding `CCC(C)(C)C1CCC(OC)CC1` (centres undefined), the call in assay [1], in assay [2], in assay [3], in assay [4], in assay [5] and in assay [8] was inactive. Besides, the Potency in assay [6] is 48.6 µM (active). In addition, the Potency entry in assay [7], in assay [9], in assay [10] and in assay [15] was “inactive” each time.
Consider `Cn1cnc2c(=O)[nH]c(N)nc21`, for which the result in assay [1], in assay [2], in assay [3], in assay [4], in assay [5] and in assay [8] was inactive. Further, the call in [11] was inactive. The Potency result in assay [6], in assay [7], in [9], in assay [10] and in assay [15] was “inactive” each time.
For the compound `C1CCCCCCCCCCC1`, the outcome in [1], in [2], in [3], in assay [4] and in assay [5] was inactive. In assay [7], the activity change, negative = inhibition is -5.57% [at 19 µM]. The viability change, negative = cytotoxic in assay [8] was 0.327% [at 15.8 µM]. In addition, the activation in assay [9] was -0.287% [at 15.8 µM]; in [10], 0.57% [at 15.8 µM]. Also, the activity change, negative = cytotoxicity in assay [15] is 1.49% [at 15.8 µM]; in assay [11] it was -2.08% [at 19 µM].
Regarding `C=C[Si](OC)(OC)OC`, the result in assay [1], in assay [2], in [3], in [4], in assay [8] and in assay [11] was inactive. In addition, the Potency result in assay [6], in assay [7], in assay [9], in assay [10] and in assay [15] was “inactive” throughout.
For the compound `O=C(O)c1ccc[n+]([O-])c1`, the result in [1], in assay [14], in assay [4], in [5], in assay [8] and in assay [11] was inactive. Besides, the Potency result in assay [6], in assay [7], in [9], in assay [10] and in [15] was “inactive” throughout.

These data come from PubChem BioAssay (Tox21).
